# “And” between values parts separate entries of the source, which are not always exact repeats. Identical values can stand only once. About 5,100 (1.2%) of roughly 410,000 compounds were called active. Roughly 8% stayed inconclusive and do not appear here. Calls follow the shape of the full dose curve; tested in HEK293T cells. The entries come from a sample that favours actives as a whole. Entries that show only a call come without a potency.
# Test: High Throughput Screening for Foot and Mouth Disease Virus Antivirals; also: read-out not given here; nearly all actives have a fitted effect of over 45% in size
# Details: FMDV antiviral cell-based qHTS; series mostly up to 57.9 µM
# Potency is read from the fitted curve at half-maximal effect.
row,SMILES,Potency
1,Cc1cccc(NC(=O)Cn2c(C(F)(F)F)nc3ccccc32)c1C,inactive
2,CCS(=O)(=O)N1CCc2cc(C(=O)N3CCN(c4ccccc4OC)CC3)ccc21,inactive
3,CNc1ncnc2ccc(-c3cccc(NS(C)(=O)=O)c3)cc12,inactive
4,CC(=O)OC1C2(CC3N4C(=O)C5(CO)SSC4(CC31O)C(=O)N5C)OC(C)C(C)(C)C2=O (stereo unspecified),2 µM (active)
5,Cc1nnc(SCc2cccc(Cl)c2)n(N)c1=O,inactive
6,COc1cccc(CNC(=O)Cn2c(=O)c3cccn3c3ccc(F)cc32)c1OC,inactive
7,Cc1ccc(C)c(N2CCN(C(=O)Cn3ncc4c(=O)oc5ccc(C)cc5c43)CC2)c1,inactive
8,CCOc1ccc2nc(N3CCCN(CCCn4cccn4)CC3)nc(C)c2c1,inactive
9,CCN1C[C@]2(COC)C(O)C[C@H](OC)[C@@]34C5C[C@]6(O)C(OC)C(O)[C@](OC(C)=O)(C5C6OC(=O)c5ccccc5)C(C(OC)C23)C14 (stereo partly specified),inactive
10,Cc1c(C(=O)NCC2CCCN(C)C2)cnn1-c1nccc(-c2ccco2)n1 (stereo unspecified),inactive
11,COc1cccc(N2CCN(C(=O)CCCCCn3c(=O)[nH]c4ccccc4c3=O)CC2)c1,inactive
12,CCC(Oc1ccccc1)C(=O)OCC(=O)Nc1c(C)nn(-c2ccccc2)c1C (stereo unspecified),inactive
13,Cn1cc(-c2nc3cnc(N4CCNCC4)nc3n(CCc3ccccc3)c2=O)c2ccccc21,inactive
14,CCOC(=O)c1ccc(NC(=O)c2nc(SCc3ccc(F)cc3)ncc2Cl)cc1,inactive
15,O=C(NCc1ccccc1)C(=O)NCC(c1ccco1)S(=O)(=O)c1ccc(Cl)cc1 (stereo unspecified),31.6 µM (active)
16,COc1ccc(CCNc2ncnc3sc(C(=O)N4CCCC4)c(C)c23)cc1OC,inactive
17,COC1C[C@@H](O[C@@H]2C(C)C(=O)OC(C)C(C)C(O)C(C)C(=O)[C@@]3(CO3)CC(C)C(OC3OC(C)CC(N(C)C)C3O)C2C)OC(C)[C@@H]1O (stereo partly specified),inactive
18,O=C(c1cnccn1)N1CCC2(CCCN(Cc3ccccc3)C2)CC1,inactive
19,CN1CCCCCC1C(=O)NCCN1Cc2ccccc2OC(c2ccsc2)C1 (stereo unspecified),inactive
20,Cc1cc(-c2n[nH]c(=S)n2/N=C/C(Br)=C/c2ccccc2)n[nH]1,35.5 µM (active)
21,CC(C)CCn1c(=O)c2c(nc3n2CCCN3Cc2ccccc2)n(C)c1=O,inactive
22,COc1ccc(CNC(=O)c2ccc(NC(=O)N3CC4CCCN4c4ccccc43)cc2)cc1 (stereo unspecified),inactive
23,COc1ccc(C23NCCN2C(=O)c2ccccc23)cc1 (stereo unspecified),inactive
24,CCCOc1ccc(C(=O)C(CCC(CNCC)C(=O)c2ccc(OCCC)cc2)CNCC)cc1 (stereo unspecified),28.2 µM (active)

row,SMILES,Potency
1,O=C(Cn1nnc(-c2ccccc2)n1)NC(=O)NC1CCCC1,inactive
2,Cc1ccc(-n2nc(C)c3c(C)cc(=O)n(CC(=O)Nc4ccc(C(C)C)cc4)c32)cc1,inactive
3,c1ccc2c(c1)[I+]c1ccccc1-2,inactive
4,Cc1ccc(-c2cn3cc(C)ccc3n2)cc1,8.91 µM (active)
5,O=C(O)c1cc(S(=O)(=O)N(Cc2ccccc2)c2ccccc2)ccc1Cl,inactive
6,COc1cccc(CNC(=O)c2ccc3c(Cl)c4c(nc3c2)CCCC4)c1,inactive
7,Oc1c(Cl)cc(Cl)c(Cl)c1Cc1c(O)c(Cl)cc(Cl)c1Cl,5.62 µM (active)
8,CC(=O)N(CN1C(=O)C2C3C=CC(C3)C2C1=O)c1cccc(Cl)c1 (stereo unspecified),inactive
9,Cc1sc2ncnc(SCC(=O)Nc3ccc(CN4CCCC4)cc3)c2c1C,inactive
10,COc1cccc(-n2c(=O)c3c(C)c(C(=O)N(C)C)sc3n(Cc3cccc(C)c3)c2=O)c1,inactive
11,COc1ncc2nc(-c3ccc(Cl)cc3)c(=O)n(C)c2n1,inactive
12,COc1ccc(C(=O)NCc2ccc(Cl)cc2)cc1S(=O)(=O)N1CCCC1,inactive
13,O=c1c(-c2cccs2)nc2cnc(Oc3ccccc3)nc2n1-c1ccccc1,inactive
14,COc1ccc(-n2c(CNC(=O)c3cc(C(F)(F)F)ccc3Cl)nnc2SC)cc1,inactive
15,C=CCn1c(SCc2ccccc2)nc2c1c(=O)[nH]c(=O)n2C,inactive
16,CC1CN(Cc2nc3c(c(=O)n(C)c(=O)n3C)n2Cc2cccc(Cl)c2)CC(C)O1 (stereo unspecified),inactive
17,O=C(c1cnccn1)N1CCC2(CCN(Cc3cc(C(F)(F)F)cc(C(F)(F)F)c3)CC2)CC1,inactive
18,CCOC(=O)c1cc2c(=O)n3ccccc3nc2n(Cc2ccco2)c1=NC(=O)c1ccc(F)cc1,inactive
19,Cc1ccc(C)c(N2CCN(C(=O)CCCCn3c(=O)[nH]c4ccccc4c3=O)CC2)c1,20 µM (active)
20,N#Cc1ccc(CN2CCCC3(CCN(C(=O)c4ccco4)CC3)C2)cc1,inactive
21,Cc1ccc(NS(=O)(=O)c2ccc3c(c2)CC(=O)N3)cc1Cl,inactive
22,c1ccc(CN2CCN(Cc3ccc4c(c3)CN(Cc3c[nH]c5ccccc35)CCO4)CC2)nc1,inactive
23,COc1ccccc1/C=C/C(=O)OCC(=O)NC1CCCCCC1,inactive
24,COc1cc(/C=C/C(=O)N2CCc3ccccc3C2)cc(OC)c1OC,inactive

row,SMILES,Potency
1,O=C(CSc1nc2cc3c(cc2c(=O)n1CCC1=CCCCC1)OCO3)NCc1ccco1,inactive
2,CCN1C(=O)C(=Cc2c(C)n(CC(=O)NCC3CCCO3)c3ccccc23)C(=O)N(CC)C1=S (stereo unspecified),25.1 µM (active)
3,CC[C@H](C)C(=O)N[C@H]1CCCN1C(=O)/C=C/c1ccccc1,inactive
4,CC(=O)Nc1cccc(NC(=O)CSc2cn(CC(=O)N3CCCC3)c3ccccc23)c1,inactive
5,Cc1cc(C)cc(OCC(=O)Nc2c(C(=O)c3ccccc3)oc3ccccc23)c1,inactive
6,COc1cc2c(cc1OC)C(Nc1ccc(S(N)(=O)=O)cc1)=NC(C)(C)C2,inactive
7,CNc1nc(-c2ccccc2OC)nc2ccccc12,inactive
8,O=C1C(c2ccccn2)=[N+]([O-])c2ccccc21,inactive
9,Cc1nc(-c2ccccc2)cn2c1nc1ccccc12,inactive
10,CCC(C)(C)N=C(NC#N)Nc1cccnc1,inactive
11,Cn1cccc1C(=O)N1CCC[C@@]2(CCN(Cc3nccs3)C2)C1,inactive
12,CC1(C)CCSC(/C=C/c2ccccc2)=N1,14.1 µM (active)
13,CCNc1ncc2ncc(=O)n(CCc3ccccc3)c2n1,inactive
14,Oc1c(C(c2ccc(F)cc2)N2CCN(Cc3ccccc3)CC2)sc2nc(-c3ccco3)nn12 (stereo unspecified),inactive
15,CC(C)NC(=O)N1CC[C@@]2(CCCN(C(=O)c3ccco3)C2)C1,inactive
16,COc1ccc(NC(C)=O)cc1NC(=O)CN1CCN(C2c3ccccc3-c3ccccc32)CC1,31.6 µM (active)
17,COCCn1c(=O)c(-c2cccs2)nc2cncnc21,inactive
18,COCCn1c(=O)c(-c2ccc(OC)cc2)nc2cnc(Oc3cccc(Cl)c3)nc21,inactive
19,COCCn1c(CN2CCC(Cc3ccccc3)CC2)nc2c1c(=O)n(C)c(=O)n2C,15.8 µM (active)
20,Cc1cccc(C2CC(=O)Oc3c2c(=O)n(C)c2ccccc32)c1 (stereo unspecified),inactive
21,CCOc1cc(/C=C(/C#N)c2ccc(Cl)cc2)cc(Cl)c1OCC(=O)O,8.91 µM (active)
22,CCc1nc(-c2cc(S(=O)(=O)N3CCN(c4ccc(OC)cc4)CC3)ccc2OC)no1,inactive
23,CC(=O)c1c(C)[nH]c(C(=O)OCC(=O)Nc2sc3c(c2C#N)CCCC3)c1C,17.8 µM (active)
24,COc1ccc2c(CN3CCN(S(=O)(=O)c4cccs4)CC3)cc(=O)oc2c1,39.8 µM (active)

row,SMILES,Potency
1,O=C(OCC(=O)N1CCN(C(=O)c2ccco2)CC1)c1c(Cl)cccc1Cl,inactive
2,NC(=O)c1sc(-c2ccsc2)cc1N,inactive
3,CC(C)c1cc(C(=O)N2CCOc3ccc(CN4CCC(Oc5cccnc5)CC4)cc3C2)n[nH]1,inactive
4,Cn1c(=O)c2c(nc(NCCc3ccccc3)n2Cc2ccccc2Br)n(C)c1=O,inactive
5,O=C(c1ccco1)N1CCC2(CC1)CN(c1ncccn1)C2,inactive
6,COc1ccc(CCNC(=O)c2ccc3c(c2)nc(C)n3-c2ccc(Br)cc2)cc1OC,inactive
7,COCCN(C(=O)CCC(=O)Nc1ccccn1)C(C(=O)NCCC(C)C)c1ccc(OC)cc1 (stereo unspecified),inactive
8,O=c1c(-c2ccc(F)cc2)nc2cnc(N3CCOCC3)nc2n1-c1ccccc1,inactive
9,Cc1cccc(-n2c(SCC(N)=O)nc3c(c2=O)C2(CCCCC2)Cc2ccccc2-3)c1,14.1 µM (active)
10,CCc1nccn1S(=O)(=O)c1cc(Br)ccc1Br,inactive
11,COc1cc(Cl)c(C)cc1NC(=O)COC(=O)c1cc(SC)ccc1Cl,inactive
12,Cn1cnc([N+](=O)[O-])c1Sc1n[nH]c(N)n1,inactive
13,CCC(=O)Nc1ccccc1-c1nc2ccccc2n(CC(=O)Nc2ccc(C)c(C)c2)c1=O,inactive
14,CCOc1c(Br)cc(/C=C2\C(=O)N(CCC#N)N=C2C)cc1OC,28.2 µM (active)
15,Cc1ccc(-n2cc3ccc([N+](=O)[O-])cc3n2)cc1,inactive
16,Cc1ccc(S(=O)(=O)c2c(Nc3cccc(Cl)c3)sc(C(=O)c3ccc4c(c3)OCO4)c2N)cc1,inactive
17,O=C(c1csnn1)N1CCC2(CCN(Cc3nccs3)CC2)CC1,inactive
18,Nc1nc2[nH]c(=O)c(=O)[nH]c2c(=O)[nH]1,inactive
19,CC(C)c1nnc(NC(=O)COC(=O)/C=C/c2ccc([N+](=O)[O-])cc2)s1,inactive
20,Cc1cc(-c2ccnc(-n3ncc(C(=O)NCCc4ccncc4)c3C)n2)c(C)s1,inactive
21,CC(=O)N1CCCc2cc(S(=O)(=O)N3CCCC(C(=O)N4CCN(c5cccc(Cl)c5)CC4)C3)ccc21 (stereo unspecified),17.8 µM (active) and 12.6 µM (active)
22,Cc1ccc2c(c1)c1c(c(=O)n(-c3ccccc3)c(=O)n1CC(=O)c1ccc(Cl)cc1)n2C,inactive
23,CCCC(=O)Nc1ccc(C(=O)N/N=C/c2ccc[nH]2)cc1,28.2 µM (active)
24,Nc1nnc(SCC(=O)Nc2ccc3nc(SCC(=O)Nc4ccccc4)sc3c2)s1,20 µM (active)

# Reference: PubChem BioAssay AID1159524 (National Center for Advancing Translational Sciences (NCATS), 2015)
